Source: PubChem BioAssay
Active and inactive are the calls of the source. Unless noted, the rule behind the calls is not given here.

Assays:
[1] = test system: Wnt5a (protein binding on small-molecule microarray); assay: Wnt5a binders on small-molecule microarray, primary screen, biophysical, 635/667 nm fluorescence (AID 1142); details: 635 nm fluorescence, higher = more signal;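 note: fluorescence read at 667 nm with signal to noise per printed feature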
[2] = cell viability in Huh7 cells, primary screen, cytotoxicity control for HCV replication inhibitor project, CellTiter-Glo luminescence, basal, 48 h (AID 1143); details: Huh7 HCV replicon, higher = more signal, called active from +8 up or from −8 down;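 note: Huh7 hepatoma cells carrying a hepatitis C replication reporter with no stimulus; test concentration not given here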
[3] = P. aeruginosa biofilm formation inhibitors, primary screen, PAO1 strain, BacTiter-Glo luminescence, LB-PBS (AID 1144); details: 12 h, higher = more signal
[4] = CREB reporter modulators without forskolin, primary screen, cell-based, PC12, CRE-LacZ reporter, unstimulated (AID 1145); details: no forskolin, luminescence, 4.5 h, higher = more signal, called active from +8 up or from −8 down
[5] = CREB reporter modulators under forskolin, primary screen, cell-based, PC12, CRE-LacZ reporter, forskolin-stimulated (AID 1146); details: luminescence, 4.5 h, higher = more signal, called active from +8 up or from −8 down;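 note: PC12 cells with 6xCRE LacZ reporter stimulated by forskolin 10 µM; beta-galactosidase reporter signal reflecting CREB driven transcription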
[6] = target: Streptavidin (Streptomyces avidinii) (UniProt P22629); assay: streptavidin binders on small-molecule microarray, primary screen, artefact control for SMM compound annotation, biophysical, 635/667 nm fluorescence (AID 1147); details: streptavidin binding, higher = more signal;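 note: signal reflects streptavidin binding to arrayed compounds as a control protein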
[7] = small-molecule binders of probe aInhba, primary screen, biochemical, small-molecule microarray, 635/667 nm fluorescence (AID 1148); details: higher = more signal;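 note: score merges 667nm spot fluorescence with signal-to-noise for antibody binding to printed compounds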
[8] = target: Torsin-1A (Homo sapiens) (UniProt O14656); assay: torsin A binders from cell lysate, primary screen, small-molecule microarray, wild-type, 635/667 nm (AID 1149); details: COS7 hTOR1A-WT lysate, 635 nm fluorescence, higher = more signal
[9] = target: Torsin-1A (Homo sapiens) (UniProt O14656); assay: small-molecule binders of mutant TOR1A in lysate, primary screen, cell lysate, small-molecule microarray, COS7 lysate, 635/667 nm fluorescence (AID 1150); details: COS7 hTOR1A mutant lysate, 635 nm fluorescence, higher = more signal;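 note: score pools 667 nm emission and signal to noise measuring lysate protein binding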
[10] = test system: Sonic hedgehog protein (Shh); assay: small-molecule binders of Shh protein, primary screen, biochemical, small-molecule microarray, 635/667 nm fluorescence (AID 1151); details: small-molecule microarray binding, 635 nm fluorescence; higher = more signal;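 note: Shh protein binding to compounds spotted on small-molecule microarray slides; score combines spot fluorescence intensity with signal-to-noise across triplicate slides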

Chain of Torsin-1A (Homo sapiens) (O14656 whole entry, looked up): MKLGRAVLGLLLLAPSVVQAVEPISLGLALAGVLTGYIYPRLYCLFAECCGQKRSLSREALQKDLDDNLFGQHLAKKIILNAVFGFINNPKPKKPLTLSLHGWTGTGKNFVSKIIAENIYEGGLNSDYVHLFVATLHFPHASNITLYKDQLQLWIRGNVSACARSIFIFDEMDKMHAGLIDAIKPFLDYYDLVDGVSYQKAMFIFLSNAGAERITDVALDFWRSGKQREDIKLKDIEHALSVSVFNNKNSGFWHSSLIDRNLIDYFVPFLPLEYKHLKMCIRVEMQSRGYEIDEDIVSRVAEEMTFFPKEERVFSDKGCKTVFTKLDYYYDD
Chain of Streptavidin (Streptomyces avidinii) (P22629 whole entry, looked up): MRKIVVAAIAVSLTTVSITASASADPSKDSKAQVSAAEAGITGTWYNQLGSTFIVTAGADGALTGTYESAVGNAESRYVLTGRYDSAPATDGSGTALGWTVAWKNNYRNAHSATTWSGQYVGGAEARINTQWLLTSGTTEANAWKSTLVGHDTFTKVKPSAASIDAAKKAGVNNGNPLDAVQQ

Row | Structure (SMILES) | composite z-score [1] | z-score [2] | z-score [3] | z-score [4] | z-score [5] | composite z-score [6] | composite z-score [7] | composite z-score [8] | composite z-score [9] | composite z-score [10]
1 | C=C(COC)/C(=C/C[C@@H](OC(C)=O)c1ccc(OCCO)cc1)c1cnc2ccccc2c1 | 0.837 | -2.22 (inactive) | -0.826 (inactive) | 3.77 (inactive) | -0.861 (inactive) | 1.36 | -0.0403 | -0.148 | 0.647 | 1.75
2 | COCCOC(=O)N1C(=O)[C@@]2(c3ccccc31)[C@H](c1ccccc1OCCO)N1[C@H](c3ccccc3)[C@H](c3ccccc3)OC(=O)[C@H]1[C@@H]2C(=O)N1CCN(c2ncccn2)CC1 | -0.0525 | -2.08 (inactive) | 0.235 (inactive) | -0.0688 (inactive) | 3.84 (inactive) | 0.498 | -0.0102 | 0.447 | 0.489 | 1.34
3 | CCCC[C@H]1OB(O)C[C@H]2C1=C(COC)C[C@H]1C(=O)N(C)C(=O)[C@H]12 | 0.277 | 0.203 (inactive) | 0.573 (inactive) | 0.76 (inactive) | 0.505 (inactive) | 0.727 | -0.0093 | 0.408 | 0.301 | 1.32
4 | CCOC(=O)C[C@H]1[C@H](OC(=O)c2ccccc2-c2ccccc2)[C@@H](NC(=O)CC(C)C)c2cc(OCCCO)ccc2N1C(=O)Cc1ccc(OC)cc1 | -0.0051 | -0.386 (inactive) | 0.393 (inactive) | 6.91 (inactive) | 0.0967 (inactive) | 0.0802 | -0.179 | 0.0776 | 0.199 | 0.222
5 | NC(=O)NCC#Cc1ccc2c(c1)[C@]1(C(=O)N2)[C@H](C(=O)Nc2nc3ccccc3s2)[C@H]2C(=O)O[C@H](c3ccccc3)[C@H](c3ccccc3)N2[C@@H]1c1ccccc1OCCO | 0.436 | -4.58 (inactive) | -1.22 (inactive) | 0.0776 (inactive) | -0.327 (inactive) | 2.4 | 0.105 | -0.3 | 0.0607 | 2.04
6 | COCCOC(=O)N1C(=O)[C@@]2(c3cc(C#CCC(C(=O)OC)C(=O)OC)ccc31)[C@H](C(=O)N1CCN(c3ncccn3)CC1)[C@H]1C(=O)O[C@H](c3ccccc3)[C@H](c3ccccc3)N1[C@@H]2c1ccccc1OCCO | 0.833 | -3.78 (inactive) | 1.13 (inactive) | -0.337 (inactive) | -0.374 (inactive) | 0.39 | 0.326 | 0.135 | 0.579 | 2.19
7 | NCCCCCCNC(=O)[C@@H]1C[C@@H]2C(=O)NCC(=O)N2[C@@H]1c1ccc(O)cc1 | 0.387 | -0.402 (inactive) | -2.2 (inactive) | -1.07 (inactive) | 0.0413 (inactive) | 0.718 | -0.104 | 1.3 | 0.665 | 2.18
8 | COC(=O)C[C@H]1O[C@]2(C(=O)N(C)c3ccccc32)[C@@H](C)[C@@H]1[Si](C)(C)F | 0.56 | -1.18 (inactive) | -0.852 (inactive) | 1.03 (inactive) | -0.383 (inactive) | 0.454 | 0.0301 | 0.142 | 0.164 | 1.79
9 | O=C1N(Cc2ccccc2)c2ccccc2[C@@H]2OC(c3ccc(OCCCO)cc3)=N[C@]12CCS(=O)(=O)c1ccccc1 | 0.443 | -2.24 (inactive) | -0.19 (inactive) | 3.13 (inactive) | -0.406 (inactive) | 0.209 | -0.0719 | 0.216 | 0.726 | 0.695
10 | C=C(/C(=C/C[C@H](OC(C)=O)c1ccc(CO)o1)c1cc(C(=O)OC)ccc1OC)C(C)C | 0.0267 | -3.56 (inactive) | 0.263 (inactive) | 2.22 (inactive) | 0.769 (inactive) | -0.489 | 0.0051 | -0.501 | 0.241 | 1.05
11 | COCCCNC(=O)[C@]1(CCC(=O)OC(C)(C)C)N=C(c2ccc(OCCCO)cc2)O[C@@H]1c1ccccc1CN=[N+]=[N-] | 0.297 | 0.107 (inactive) | -0.514 (inactive) | -0.459 (inactive) | -1.18 (inactive) | 1.24 | 0.287 | 1.64 | 1.58 | 0.233
12 | C=CCOC(=O)[C@@H]1[C@H]2C(=O)O[C@H](c3ccccc3)[C@H](c3ccccc3)N2[C@H](c2ccc(OCCOC(=O)[C@H]3C[C@H]4C(=O)N5CCC[C@H]5C(=O)N4[C@H]3c3ccc(O)cc3)cc2)[C@@]12C(=O)Nc1ccc(I)cc12 | 0.259 | -2.3 (inactive) | -0.212 (inactive) | 0.277 (inactive) | -0.466 (inactive) | -0.033 | -0.0775 | 0.919 | 0.98 | 2.15
13 | CC(C)NC(=O)[C@@H]1c2ccccc2C(=O)N(C2Cc3ccccc3C2)[C@H]1c1ccc(CO)cc1 | -0.0402 | -1.09 (inactive) | -0.737 (inactive) | 0.441 (inactive) | -1.35 (inactive) | 0.251 | -0.128 | -0.232 | 0.474 | 0.231
14 | COC(=O)[C@@]1(Cc2ccccc2)N=C(c2ccc(OCCCO)cc2)O[C@H]1c1ccccc1 | 0.912 | -4.45 (inactive) | 0.35 (inactive) | 1.45 (inactive) | -2.12 (inactive) | -0.369 | 0.0816 | 0.348 | 1.74 | -0.0883
15 | COc1cc2c(cc1OC)CN(C(=O)[C@H]1[C@@H]3C(=O)O[C@@H](c4ccccc4)[C@@H](c4ccccc4)N3[C@@H](c3ccc(O)cc3)[C@]13C(=O)Nc1ccccc13)CC2 | 0.0185 | -1.57 (inactive) | -0.219 (inactive) | 0.358 (inactive) | 0.282 (inactive) | -0.805 | 0.417 | 0.191 | 1.36 | 0.931
16 | O=C1O[C@H](c2ccccc2)[C@H](c2ccccc2)N2[C@H]1[C@@H](C(=O)N1CCCCCCC1)[C@]1(C(=O)Nc3ccc(C#CCCO)cc31)[C@H]2c1ccccc1OCCO | 2.73 | -3.61 (inactive) | 0.999 (inactive) | -0.698 (inactive) | -1.19 (inactive) | 4.08 | 2.33 | 3.84 | 3.83 | 2.53
17 | C=CCN1C(=O)[C@]2(O[C@H](CCn3cc([C@H](O)c4ccccc4)nn3)[C@@H]([Si](C)(C)c3ccc(OC)cc3)[C@@H]2C)c2cc(N3CCC3=O)ccc21 | 0.979 | -4.37 (inactive) | -0.549 (inactive) | 2.37 (inactive) | -0.229 (inactive) | -0.0806 | 0.481 | 0.279 | 0.398 | 2.08
18 | COC(=O)[C@@]1(CCS(=O)(=O)c2ccccc2)N=C(c2ccc(OCCCO)cc2)O[C@H]1c1ccccc1CN=[N+]=[N-] | 0.351 | -2.7 (inactive) | 0.945 (inactive) | 1.38 (inactive) | -1.43 (inactive) | 0.415 | 0.0808 | 0.252 | 0.869 | 0.281
19 | C=CCOC(=O)[C@@H]1[C@H]2C(=O)O[C@H](c3ccccc3)[C@H](c3ccccc3)N2[C@H](c2ccc(OCCOC(=O)[C@@H]3C[C@@H]4C(=O)NCC(=O)N4[C@@H]3c3ccc(O)cc3)cc2)[C@@]12C(=O)Nc1ccc(I)cc12 | 0.828 | 0.489 (inactive) | -0.725 (inactive) | -0.13 (inactive) | -0.974 (inactive) | -0.259 | 0.029 | 0.877 | 0.706 | 1.53
20 | CC(C)OC(=O)C=C1C[C@@H](c2ccccn2)O[C@@H](c2ccccn2)O1 | 0.144 | -0.891 (inactive) | 0.589 (inactive) | -0.0137 (inactive) | -0.322 (inactive) | 0.546 | -0.0001 | 0.0581 | 0.0457 | 1.7
21 | CCCC[C@@H]1C[C@H]1[C@@H](NC(=O)c1ccco1)c1ccccc1C(F)(F)F | 0.667 | -0.547 (inactive) | 0.431 (inactive) | 0.773 (inactive) | 1.3 (inactive) | 1.42 | 2.01 | 0.408 | -0.0311 | 0.0509
22 | COc1ccc([Si](C)(C)[C@@H]2[C@@H](CC(=O)N3CCC[C@H]3CO)O[C@]3(C(=O)N(c4ccccc4)c4ccccc43)[C@H]2C)cc1 | 0.155 | -4.58 (inactive) | 0.439 (inactive) | -0.0815 (inactive) | 0.334 (inactive) | 0.578 | 0.0047 | 0.491 | 0.466 | 1.53
23 | O=C1NC(=O)C2C1C=CC(C(O)c1cc(C(F)(F)F)cc(C(F)(F)F)c1)N2Nc1ccccn1 (stereo not given) | -0.102 | 0.804 (inactive) | -0.162 (inactive) | 0.0501 (inactive) | 0.403 (inactive) | 0.0086 | -0.0059 | -0.138 | 0.237 | 0.87
24 | Cc1ccc(S[C@]2(C(=O)NCCCN(C)C)CC(=O)N(Cc3cc(C(F)(F)F)cc(C(F)(F)F)c3)[C@@H]2c2ccc(CO)cc2I)cc1 | -0.116 | -1.21 (inactive) | 0.463 (inactive) | -0.994 (inactive) | 1.23 (inactive) | -0.0724 | 0.172 | -0.314 | -0.88 | -0.503
25 | COC(=O)[C@@]1(Cc2ccc(F)cc2)[C@H]2c3cc(C(=O)N(C)C)n(Cc4cc(F)c(F)c(F)c4)c3C[C@H]2CN1C(=O)c1ccccc1 | 0.283 | -3 (inactive) | 0.459 (inactive) | 1.53 (inactive) | 0.578 (inactive) | 1.25 | 1.08 | -0.272 | 0.193 | -0.176
26 | CC(C)C[C@@H]1NC(=O)[C@@H]2C[C@H](C(=O)O)[C@H](c3cccc(OCCO)c3)N2C1=O | 0.64 | -1.07 (inactive) | 0.133 (inactive) | 0.826 (inactive) | 1.41 (inactive) | -0.811 | -0.209 | 0.198 | 1.09 | 0.188
27 | O[C@@H](Cc1ccccc1)[C@H]1C2C=CCCC=C2CN1Cc1cccc(Cl)c1 (stereo not given in full) | 0.35 | -1.1 (inactive) | -0.829 (inactive) | 3.56 (inactive) | 2.78 (inactive) | 0.513 | 0.0173 | 0.739 | -0.453 | 1.2
28 | CCS[C@H]1[C@@H](C(=O)O)[C@H](c2ccc(C)cc2)N(S(=O)(=O)c2ccc(C)cc2)[C@@H]1CC | 0.261 | -0.0715 (inactive) | -0.54 (inactive) | -0.928 (inactive) | -0.334 (inactive) | 0.68 | 0.206 | -0.0832 | 0.477 | -0.7
